Experimental data from the supplement of paper PMC9433436.
± gives the standard deviation of the averaged measurements. Over roughly 4,100 sequences, “relative kcat/Km (krel) vs genomic leader AAAGAU” has its median near 1.7; the highest 2% begin near 6.5. Many of the other results were omitted from the sample, so the highest values are more common in it than they were.

Biological target: T1, E. coli RNase P holoenzyme (M1 P RNA + rnpA protein) (UniProt P0A7Y8)
T1 sequence: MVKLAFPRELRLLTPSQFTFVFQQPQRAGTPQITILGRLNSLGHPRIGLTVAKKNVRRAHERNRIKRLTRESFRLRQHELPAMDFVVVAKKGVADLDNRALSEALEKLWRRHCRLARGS
Experiment: relative kcat/Km (krel) vs genomic leader AAAGAU (relative (reference leader = 1)); higher = faster RNase P cleavage
Summary of the method: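 A precursor tRNA-Met pool randomized at leader positions −6 to −1 was cleaved by E. coli RNase P holoenzyme (P RNA plus C5 protein) under multiple-turnover conditions at 37 °C in 50 mM Tris-HCl pH 8, 100 mM NaCl, 17.5 mM MgCl2. Unreacted precursor was gel-purified at ~5–30% conversion, converted to cDNA libraries and Illumina-sequenced. Relative kcat/Km (krel) was calculated by internal competition kinetics from read ratios, normalised to the genomic leader, averaging two technical replicates.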

[1] = fraction of substrate reacted: ~9-10% (9.79% repeat 1, 9.1% repeat 2)
[2] = fraction of substrate reacted: ~13-16% (15.68% repeat 1, 13.17% repeat 2)
[3] = fraction of substrate reacted: ~26-29% (28.66% repeat 1, 26.4% repeat 2)

Sequence | relative kcat/Km [1] | relative kcat/Km [2] | relative kcat/Km [3]
ACCTAC | 3.44 ± 1.2 | 4.53 ± 0.77 | 5.77 ± 2.1
ATCGCA | 3.36 ± 1 | 4.58 ± 0.2 | 6.35 ± 2.8
TGTTAC | 3.59 ± 1.3 | 5.21 ± 1.2 | 8.19 ± 3.8
TTCATT | 4.9 ± 1.8 | 6.77 ± 1.4 | 9.68 ± 4.2
TCCGAT | 2.34 ± 0.53 | 2.91 ± 1.4 | 4.01 ± 1.3
TTCAGT |  | 2.35 ± 1.7 | 3.37 ± 2.9
CTCTTC | 3.63 ± 0.69 | 4.38 ± 0.62 | 6.47 ± 2.3
ACTTAC | 3.88 ± 2.3 | 4.09 ± 0.096 | 5.29 ± 1.6
CGAGAG | 0.809 ± 0.14 |  | 0.931 ± 0.1
GACTTC | 3.65 ± 0.53 | 4.38 ± 2.1 | 6.22 ± 3.3
TACCGG |  |  | 1.29 ± 0.22
GTATCT | 2.3 ± 0.54 | 3.23 ± 0.87 | 4.66 ± 1.9
CCTTAC | 3.84 ± 2.1 | 4.83 ± 0.16 | 5.67 ± 1.9
CCATAG |  | 0.327 ± 0.075 | 1.95 ± 0.2
ACGCAA | 1.95 ± 1.4 | 1.95 ± 0.18 | 2.25 ± 0.13
AACGAC | 3.67 ± 0.53 | 4.57 ± 1.6 | 5.98 ± 2.1
TTTTGT |  |  | 2.01 ± 1.6
TGCTGA | 1.907 ± 0.0028 | 1.69 ± 0.5 | 2.71 ± 1
TTCAAC | 4.99 ± 1.6 | 6.12 ± 0.93 | 8.94 ± 3.2
GCTCGC | 1.28 ± 1.3 | 1.58 ± 0.13 | 1.96 ± 0.049
TTCTCC | 5.23 ± 2.1 | 6.12 ± 0.67 | 8.25 ± 3
AACTGG |  |  | 0.249 ± 0.046
AATACC | 1.49 ± 0.43 | 1.431 ± 0.0097 | 1.56 ± 0.25

Sequence | relative kcat/Km [1] | relative kcat/Km [2] | relative kcat/Km [3]
TTCCAA | 4.78 ± 1.8 | 6.03 ± 0.65 | 8.56 ± 3.5
CTCAGC | 4.51 ± 1.9 | 5.37 ± 1.6 | 7.11 ± 2.5
TTCCCA | 2.74 ± 1.8 | 4.27 ± 0.3 | 4.97 ± 1.5
TGGTAG |  |  | 0.538 ± 0.38
ACCAAG |  | 0.763 ± 0.21 | 2.7 ± 0.17
CACCAC | 3.5 ± 0.91 | 3.81 ± 1.5 | 5.55 ± 2.2
TACGAT | 2.93 ± 1.5 | 2.79 ± 0.68 | 3.63 ± 1.5
AACCGC | 3.24 ± 0.86 | 3.02 ± 0.23 | 4.02 ± 0.71
GCGGCA |  | 0.64 ± 0.26 | 
CCATCT | 2.12 ± 1.5 | 1.53 ± 1.1 | 2.64 ± 0.42
CCCGCC | 2.78 ± 0.39 | 4.24 ± 2 | 4.94 ± 1.9
GTCTAC | 4.47 ± 0.65 | 6.86 ± 2.4 | 10.1 ± 4.8
CCACCG |  |  | 1.08 ± 0.58
CACAGT |  |  | 1.95 ± 1.9
TTTGGG |  |  | 1.56 ± 1.5
CTAGAC | 1.95 ± 0.33 | 3.27 ± 0.96 | 4.19 ± 2.1
GTTCAA | 2.59 ± 1.7 | 3.08 ± 0.83 | 4.21 ± 1.5
TTTAAT | 3.19 ± 1.8 | 3.87 ± 0.24 | 5.8 ± 2.3
TCCTAT | 4.03 ± 0.47 | 6.02 ± 0.85 | 9.38 ± 4.8
CCTTCA | 1.71 ± 1.4 | 1.18 ± 0.065 | 1.84 ± 0.056
GACAAT | 3.33 ± 1.5 | 3.55 ± 1.1 | 5.83 ± 2.4
TCATGG | 0.253 ± 0.062 | 0.443 ± 0.084 | 0.476 ± 0.47
TCCGCC | 4.39 ± 0.68 | 5.9 ± 0.79 | 7.97 ± 3.5

Sequence | relative kcat/Km [1] | relative kcat/Km [2] | relative kcat/Km [3]
TACCGA | 2.83 ± 0.7 | 4.89 ± 1.1 | 7.04 ± 2.7
CCAGTC | 2.41 ± 0.63 | 1.32 ± 0.76 | 1.52 ± 0.37
AGTATT | 2.4 ± 0.68 | 3.14 ± 0.3 | 4.91 ± 2.2
TGTATG |  |  | 1.93 ± 0.25
ATCCGC | 3.93 ± 0.99 | 4.36 ± 1.7 | 6.74 ± 2.5
TCGTCT | 3 ± 0.94 | 2.99 ± 1.4 | 4.35 ± 1.2
GGACGG |  |  | 0.782 ± 0.17
CTCGCG | 2.22 ± 1.4 | 1.19 ± 1.2 | 3.19 ± 1
CCCTAG | 3.11 ± 1.7 | 2.55 ± 0.57 | 4.45 ± 1.2
GCCTCA | 3.93 ± 1.6 | 4.02 ± 0.47 | 5.77 ± 2.1
ATCAAG |  | 1.96 ± 0.14 | 3.87 ± 0.91
TGCAGA | 1.65 ± 0.82 | 2.24 ± 0.094 | 2.7 ± 0.68
CACGGT |  |  | 1.7 ± 0.39
CTCAAA | 4.31 ± 1.6 | 4.92 ± 1.4 | 8.02 ± 3.1
TCCAAA | 3.88 ± 1.2 | 5.16 ± 0.76 | 7.85 ± 2.9
CACACT | 2.56 ± 0.39 | 3.16 ± 0.72 | 4.82 ± 1.5
GCACGT |  |  | 0.727 ± 0.1
GTCCTT | 3.67 ± 1 | 4.82 ± 0.56 | 7.02 ± 2.8
CACGAG | 1.8 ± 0.22 | 2.47 ± 1.2 | 3.69 ± 1.2
TTTGCC | 1.81 ± 0.95 | 1.79 ± 0.37 | 2.42 ± 0.16
GTAGCC | 1.99 ± 0.12 | 1.48 ± 0.66 | 2.13 ± 0.51
AATTTG |  |  | 0.989 ± 0.62
CACTTC | 2.93 ± 0.5 | 3.69 ± 0.85 | 5.44 ± 2.2

Sequence | relative kcat/Km [1] | relative kcat/Km [2] | relative kcat/Km [3]
GACGAT | 1.52 ± 0.65 | 2.06 ± 1.5 | 2.68 ± 1.1
GAAACG |  |  | 0.784 ± 0.096
CGTCGC | 2.49 ± 0.74 | 3.77 ± 0.95 | 4.81 ± 1.1
TCCGGA | 1.02 ± 0.16 | 1.33 ± 0.95 | 1.83 ± 1.3
CACCGA | 3.39 ± 1.4 | 3.9 ± 0.93 | 6.22 ± 2.1
ATCGCT | 2.5 ± 0.7 | 2.34 ± 0.31 | 3.27 ± 0.6
GACGCG |  | 0.59 ± 0.14 | 2.38 ± 0.093
TCCAAT | 3.48 ± 2.1 | 4.14 ± 0.76 | 6.63 ± 2.2
GGCAAA | 2.21 ± 1 | 3.13 ± 0.17 | 3.46 ± 0.93
CCCTGC | 2.87 ± 1.4 | 3.39 ± 0.2 | 5.06 ± 1.6
AACCCG |  |  | 0.785 ± 0.38
CTCCAA | 4.23 ± 2.1 | 4.62 ± 0.048 | 6.98 ± 2.8
CGCGGG | 0.135 ± 0.028 |  | 0.258 ± 0.092
TCACGC | 2.24 ± 0.65 | 3 ± 0.93 | 4.05 ± 1.5
AATGAA | 2.18 ± 1.1 | 2.14 ± 0.073 | 2.72 ± 0.88
ATCGCG | 2.62 ± 1.1 | 1.7 ± 0.89 | 3.07 ± 0.91
ATGGCA |  | 1.34 ± 1.2 | 1.01 ± 0.3
TGCTGC | 1.63 ± 0.12 | 1.51 ± 1.2 | 2.71 ± 1
TGGACT | 1.76 ± 0.67 | 0.899 ± 0.057 | 0.76 ± 0.046
GTCTAT | 5.93 ± 2.3 | 6.62 ± 1.5 | 9.91 ± 4.4
